The values that follow come from PubChem BioAssay AID1159524 (National Center for Advancing Translational Sciences (NCATS), 2015).

Hit rate of the full screen: of about 410,000 compounds, about 5,100 (1.2%) were called active. Entries that show only a call come without a potency. Roughly 8% stayed inconclusive and do not appear here. The sample holds actives, similar compounds and a random draw of the others, so the mix is not that of the screen. Calls follow the shape of the full dose curve; tested in HEK293T cells.
Potency is read from the fitted curve at half-maximal effect.

A short description of this assay: High Throughput Screening for Foot and Mouth Disease Virus Antivirals. Also: nearly all actives have a fitted effect of over 45% in size. Particulars: FMDV antiviral cell-based qHTS; series mostly up to 57.9 µM. A general note: qHTS replaces the single test concentration by a dilution series.
For the molecule `Nc1nc2[nH]c(=O)c(=O)[nH]c2c(=O)[nH]1`, the Potency entry is “inactive”.
The result for `COc1ccc(CC(=O)Nc2nnc3n2CCS3)cc1OC` reads “inactive”; that for `CC(=CCOc1ccc2ccc(=O)oc2c1)C1=CC(=O)C(C)(C)O1`, 28.2 µM (active); that for `O=C(c1ccc(F)cc1)C1CCN(CCCCc2ccccc2)CC1`, “inactive”.
With `Cc1cccc(OCCSc2nc3ccc(NC(=O)COc4ccccc4C)cc3s2)c1` the entry was “inactive”.
For `Cc1c(C(=O)OC(C)C)sc(NC(=O)c2cccnc2)c1C#N`, the Potency result was “inactive”.
With `COc1ccccc1-c1ccnc(-n2ncc(C(=O)NCCc3ccncc3)c2C)n1` the entry was “inactive”.
With `CCS(=O)(=O)N1CCc2cc(C(=O)N3CCN(c4ccccc4OC)CC3)ccc21` the entry was “inactive”; with `COc1ccc(-c2cn3nc(N4CCCC(C(=O)NCCCOC(C)C)C4)sc3n2)cc1` (stereo not drawn), “inactive”; with `CCCNS(=O)(=O)c1ccc(CCC(=O)N2CCCC2)cc1`, “inactive”.
The result for `COc1ccc(CCC(=O)c2c(O)cc(OC3OC(CO)C(O)C(O)C3O[C@@H]3OC(C)C(O)C(O)C3O)cc2O)cc1O` (stereo partly drawn) reads “inactive”; that for `CSc1nc(Nc2ccc(F)cc2)cc(-c2ccccc2)n1`, “inactive”; that for `Cc1ccc(/C(=C/CN2CCCC2)c2ccccn2)cc1`, “inactive”.
Take `CNc1ncnc2ccc(-c3cccc(NS(C)(=O)=O)c3)cc12`: the Potency result is “inactive”.
With `COc1cc(C(=O)N2CCC(c3ccncc3)CC2)cc(OC)c1OC` the entry was “inactive”.
`CCc1ccccc1NC(=O)N1CCC2(CC1)Oc1ccccc1C(=O)N2Cc1ccccc1F`: the Potency entry was “inactive”.
Turning to `CCOC(=O)c1c(SCC(=O)Nc2cccc(C)c2C)nc(=O)[nH]c1C`, the Potency entry was “inactive”.
The result for `CC1CCCCC1NC(=O)/C(C#N)=C/C=C/c1ccccc1[N+](=O)[O-]` (stereo not drawn) reads 28.2 µM (active); that for `O=C(Nc1cccc(F)c1)N1CC2(CCN(C(=O)c3csnn3)CC2)C1`, “inactive”; that for `O=C(NCc1ccco1)C1(c2ccc(Cl)cc2)CCCC1`, “inactive”.
For `O=C(CCS(=O)(=O)c1ccc2c(c1)NC(=O)CO2)Nc1cccc(C(F)(F)F)c1`, the Potency result was “inactive”.
On to `CCC(C)NC(=O)Cn1c(=O)n(-c2ccc(Cl)cc2)c(=O)c2c3c(sc21)CCCC3` (stereo not drawn), for which the Potency entry is “inactive”.
The result for `Cc1[nH]c(=O)c(C(=O)/C=C/c2ccccc2)c2c1CCCC2` reads 12.6 µM (active); that for `Cc1nnc(SCc2cc(=O)c3cc(F)ccc3[nH]2)n1C`, “inactive”; that for `CC(=O)c1c(O)c(C)c(O)c(Cc2c(O)c3c(c(C(=O)/C=C/c4ccccc4)c2O)OC(C)(C)C=C3)c1O`, “inactive”.
Take `O=c1c2ccccc2nc(/C=C/c2ccco2)n1-c1ccccc1O`: the Potency entry is “inactive”.
In the case of `N#C/C(=C\c1ccccc1F)c1nc2ccccc2c(=O)[nH]1`, the Potency result was “inactive”.
With `Cc1ccc(C(=O)Nc2nc(-c3ccccc3)ns2)cc1` the entry was “inactive”; with `CC(=O)c1ccc(NC(=O)c2nc3nc(C)cc(C(F)F)n3n2)cc1`, “inactive”; with `COc1ccccc1-c1ccc(C(=O)N(C)C(C)c2ccon2)c(N2CCN(c3ccccc3F)CC2)n1` (stereo not drawn), “inactive”.
With `CCCCN(CC)CCCNC(=O)CS(=O)(=O)Cc1nc(-c2cccc(OC)c2)oc1C` the entry was “inactive”; with `CC(=O)N1CCC(C(=O)Nc2nc(-c3ccccc3)ns2)CC1`, 2.82 µM (active); with `CCC(C)(C)N=C(NC#N)Nc1cccnc1`, “inactive”.
The result for `O=c1c(-c2cc(F)cc(F)c2)nc2cnc(Oc3ccccc3)nc2n1C[C@H]1CCCO1` reads “inactive”; that for `c1ccc(CN2CCN(Cc3ccc4c(c3)CN(Cc3c[nH]c5ccccc35)CCO4)CC2)nc1`, “inactive”; that for `CCCN(C/C=C\I)[C@@H]1CCc2cccc(O)c2C1`, “inactive”.
As for `N#CC(C#N)=Cc1cc(O)c(O)c([N+](=O)[O-])c1`, the Potency entry is “inactive”.
On to `Cc1sc2ncnc(SCC(=O)NC3CCS(=O)(=O)C3)c2c1C` (stereo not drawn), for which the Potency result was “inactive”.
The result for `COc1ccccc1CNc1nc2ccc(Cl)cc2n2cnnc12` reads “inactive”.
With `Nc1ccc([N+](=O)[O-])cc1` the entry was “inactive”.
With `O=C(Nc1cccc(NC(=O)N2CCN(c3ccccc3)CC2)c1)N1CCN(c2ccccc2)CC1` the figure was 25.1 µM (active).
`Cc1ccc(-c2nn(CCC(=O)Nc3ccc(Cl)c(Cl)c3)c(=O)c3ccccc23)cc1`: the Potency entry is “inactive”.
The result for `c1ccc(Cc2nn3c(Cn4cnc5ccccc54)nnc3s2)cc1` reads 14.1 µM (active).
For `COc1ccc(CCNC(=O)c2ccc3c(c2)nc(C)n3-c2ccc(Br)cc2)cc1OC`, the Potency entry was “inactive”.
Consider `O=c1oc2ccccc2cc1-c1cn(-c2ccccc2)c(=S)[nH]1`, for which the Potency is 12.6 µM (active).
With `COc1ccccc1N1CCN(C[C@@H]2CN3C(=O)N(C)c4ccccc4C3=N2)CC1` the entry was “inactive”.
The result for `COc1ccc(C2Sc3ccccc3NC3=C2C(=O)c2ccccc23)c(OC)c1OC` (stereo not drawn) reads “inactive”; that for `O=c1cc(CN2CCN(S(=O)(=O)/C=C/c3ccccc3)CC2)c2ccc(O)cc2o1`, “inactive”; that for `CCOC(=O)c1c(C)[nH]c2c1-c1ccccc1C(=O)C2=O`, 7.08 µM (active).
The result for `Cc1csc(-c2coc3cc(O[C@@H]4O[C@H](CO)[C@@H](O)[C@@H](O)[C@H]4O)ccc3c2=O)n1` reads “inactive”; that for `O=C(Nc1ccccc1)N1CCN(C2c3ccccc3-c3ccccc32)CC1`, “inactive”; that for `C/C=C/c1ccc(OCC(=O)OCC(=O)Nc2c(C)nn(-c3ccccc3)c2C)c(OC)c1`, “inactive”.
Regarding `COc1ccccc1Nc1cc(C(=O)NCCCN(C)C2CCCCC2)c2ccccc2n1`, the Potency entry was “inactive”.
The result for `COc1cccc(-c2nc(CS(=O)(=O)CC(=O)N3CCN(c4cc(C)ccc4C)CC3)c(C)o2)c1` reads 20 µM (active); that for `CCOC(=O)c1ccc(NC(=O)c2nc(SCc3ccc(F)cc3)ncc2Cl)cc1`, “inactive”; that for `COc1cn(CC(=O)Nc2cccc(C)c2C)c(CN2CCCCC2)cc1=O`, “inactive”.
In the case of `COCCNC(=O)c1cc(-c2cccc(Cl)c2)on1`, the Potency entry was “inactive”.
Turning to `COc1ccc(CCNc2ncnc3sc(C(=O)N4CCCC4)c(C)c23)cc1OC`, the Potency result was “inactive”.
Turning to `COc1ccc(NC(=O)N2CC3(CCN(C(C)=O)CC3)C2)cc1`, the Potency entry is “inactive”.
Turning to `O=C1NC(CC(=O)N2CCC(n3c(C4CCC4)nc4cccnc43)CC2)c2ccccc21` (stereo not drawn), the Potency result was “inactive”.
Take `CN(C)c1ncc2nc(-c3ccc(F)cc3)c(=O)n(Cc3ccc(F)cc3)c2n1`: the Potency result is “inactive”.
For `Cc1nnnn1/C(=C\c1ccccc1)C(=O)OCC(=O)N1CC2(C)CC1CC(C)(C)C2` (stereo not drawn), the Potency is 31.6 µM (active).
As to `CC1C(C)N(C(=O)CCl)c2ccccc2N1C(=O)CCl` (stereo not drawn), the Potency was 3.55 µM (active).
With `CCNc1ccc(C(=O)OCC(=O)N2c3ccccc3NC(=O)C2(C)C)cc1[N+](=O)[O-]` the figure was 20 µM (active); with `CCCCN(CC(=O)NC(C)(C)C)C(=O)C(=O)Nc1ccc2c(c1)OCCO2`, “inactive”; with `c1ccc2c(Nc3ccncc3)nc(-c3ccc4c(c3)OCO4)nc2c1`, “inactive”.
With `COc1ccc(C2Oc3c(I)c(OC)cc(OC)c3CC2O)cc1OC` (stereo not drawn) the entry was “inactive”; with `CN1CCN(C(=O)O[C@@H]2c3nccnc3C(=O)N2c2ccc(Cl)cn2)CC1`, “inactive”.
